Experimental findings from PubChem BioAssay (NCATS) are described below.

Results filed as inconclusive are left out. The source made the active and inactive calls. Calls follow the shape of the dose curve; as a rule, active = well fitted cell-killing curve with a large enough effect; inconclusive = small, poorly fitted or top-dose-only effect; inactive = flat fitted curve, though single readings scatter.
Potency is read from the fitted curve at half-maximal effect.

The nature of this assay: Cell Viability - LYMP2-002 (AID 977).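 Also: compound exposure lasted 24 h at 37 °C.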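 As to activity change, negative = cytotoxic: plate controls were DMSO only for no effect and 92 µM tetraoctylammonium bromide for full effect.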 Particulars: LYMP2-002 lymphoblastoid cell viability, qHTS; series mostly up to 92.2 µM; activity change, negative = cytotoxic: at the top concentration. From the text: NIH Chemical Genomics Center [NCGC]
NIH Molecular Libraries Screening Centers Network [MLSCN]
National Institutes of Environmental Health Sciences [NIEHS]
National Toxicology Program [NTP]
We have developed a 1536-well cell-based assay for quantitative high throughput screening (qHTS) against a number of cell lines to determine in vitro cytotoxicity of small molecules. This particular assay uses a human lymphoblastoid cell line (LYMP2-002) purchased from Coriell Institute for Medical Research.
NCGC Assay Protocol Summary:
The CellTiter-Glo luminescent cell viability assay (Promega) is a homogeneous method to measure the number of viable cells in culture. The end point readout of this assay is based on quantitation of intracellular ATP, an indicator of metabolic activity, using the luciferase reaction. Luciferase catalyzes the oxidation of beetle Luciferin to oxyluciferin and light in the presence of ATP. The luminescent signal is proportional to amount of ATP present.
Using the CellTiter-Glo luminescent cell viability assay, the amount of cellular ATP was measured in the lymphoblastoid cell line with complete culture medium following compound treatment for 24 hours. The assay was performed in opaque white Kalypsys 1536-well plates. In the screen, tetraoctylammonium bromide was used as positive control. Library compounds were measured for their ability to cause acute toxicity in the cell line, as reflected by a decrease in intracellular ATP levels, in a concentration-dependent manner. […] AC50 values were determined from concentration-response data modeled with the standard Hill equation.
qHTS protocol for CellTiter Glo lymphoblastoid cellular assay
[Step] [Parameter] [Value] [Description]
1. Reagent; 5 uL; 2500 lymphoblastoid cells/well
2. Time; 5 hr; 37 C incubation
4. Controls; 23 nL; Tetraoctylammonium bromide 6.4pM to 92 uM
5. Time; 24 hr; 37 C incubation
6. Reagent; 5 uL; CellTiter Glo reagent
7. Time; 30 min; Room Temperature
8. Detection; Luminescence; Viewlux plate reader
Keywords: cell viability, cytotoxicity, lymphoblastoid cell line, luminescence, NTPHTS, NTPHTS_NCGC, NIEHS, DSSTox, MLSMR, MLSCN, NIH Roadmap, qHTS, NCGC
Regarding `COc1ccc(CN(CCN(C)C)c2ccccn2)cc1`, the “activity change, negative = cytotoxic” value was -22.7% (inactive).
Turning to `Nc1nc(N)c2nc(-c3ccccc3)c(N)nc2n1`, the “activity change, negative = cytotoxic” value was -24.7% (inactive).
With `COC(=O)[C@H]1[C@H]2C[C@@H]3c4[nH]c5cc(OC)ccc5c4CCN3C[C@H]2C[C@@H](OC(=O)c2cc(OC)c(OC)c(OC)c2)[C@@H]1OC`, the Potency is 79.4 µM (active).
As for `CCCCNC(=O)NS(=O)(=O)c1ccc(C)cc1`, the “activity change, negative = cytotoxic” value was -3.95% (inactive).
Turning to `O=c1[nH]c(=O)n([C@H]2C[C@H](O)[C@@H](CO)O2)cc1Br`, the “activity change, negative = cytotoxic” value was 3.84% (inactive).
With `CCCCOCCOCCOCc1cc2c(cc1CCC)OCO2`, the “activity change, negative = cytotoxic” value is -16.1% (inactive).
On the same count and under the same terms, next, `NC(=Nc1ccccc1)Nc1ccccc1`: -0.55% (inactive); `COc1cc(Cc2cnc(N)nc2N)cc(OC)c1OC`: 1.94% (inactive).
Still for that read-out and setting: next, `NC(=O)N1c2ccccc2C=Cc2ccccc21`: -2.21% (inactive); `CN=C(NC#N)NCCSCc1nc[nH]c1C`: 0.805% (inactive).
